# Results filed as inconclusive are left out. A call without a number means that no potency is given here. Calls of active or inactive are those of the source. Unless noted, the call rests on the fitted dose curve; in most records, active means well fitted curve in the direction sought with a large enough effect in the repeat runs; inconclusive means weak or mixed curves; inactive means no such curve, though single readings can be large; an effect the other way counts as inactive or inconclusive.
# Experiments:
# [1] = qHTS assay to test for compound auto fluorescence at 535 nm (green) in HEK293 cells (AID 720680)
# [2] = qHTS assay to test for compound auto fluorescence at 460 nm (blue) in HEK293 cell free culture (AID 720681)
# Method in brief: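 Blue fluorescence (Ex 405/Em 460 nm, triamterene-equivalent) was read immediately after pin transfer of compound or DMSO into medium (DMEM, 10% FBS) without cells.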
# [3] = qHTS assay to test for compound auto fluorescence at 535 nm (green) in HEK293 cell free culture (AID 720682)
# Method in brief: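 Measurement is a direct plate read of green fluorescence (485 nm in, 535 nm out) after compound addition to serum-supplemented DMEM lacking cells, with fluorescein used to express intensities.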
# [4] = qHTS assay to test for compound auto fluorescence at 590 nm (red) in HEK293 cell free culture (AID 720683)
# Method in brief: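 Red-channel autofluorescence of compounds in culture medium (DMEM, 10% FBS), no cells, measured at 540/590 nm. Rose Bengal sodium is the reference fluorophore for equivalence.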
# [5] = qHTS assay to test for compound auto fluorescence at 590 nm (red) in HepG2 cell free culture (AID 720684)
# Method in brief: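 Steps: dispense MEM/10% FBS medium, no cells; pin compound or DMSO vehicle; read red channel, Ex/Em 540/590 nm. Output given as Rose Bengal sodium equivalents.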
# [6] = qHTS assay to test for compound auto fluorescence at 460 nm (blue) in HepG2 cell free culture (AID 720685)
# Method in brief: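 Compound (23 nL) or DMSO pinned into cell-free MEM with 10% FBS; blue fluorescence read at 405/460 nm excitation/emission, expressed as auto-fluorescence equivalency to triamterene.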
# [7] = qHTS assay to test for compound auto fluorescence at 535 nm (green) in HepG2 cell free culture (AID 720686)
# [8] = qHTS assay to test for compound auto fluorescence at 460 nm (blue) in HepG2 cells (AID 720687)
# Method in brief: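 Blue-channel autofluorescence (Ex/Em 405/460 nm, triamterene-equivalent) was measured after 1 hr compound exposure at 37 C, 5% CO2. Cells were HepG2, plated overnight at 37 C in MEM plus 10% FBS.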
# [9] = target: Glucocorticoid receptor (Homo sapiens) (UniProt P04150); assay: qHTS assay to identify small molecule agonists of the glucocorticoid receptor (GR) signaling pathway (AID 720691; active means well fitted activation curve with a large enough effect in the signal ratio in the repeat runs, not every such curve was filed as active; the % refers to the signal ratio)
# Method in brief: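 GR-bla HeLa cells (beta-lactamase reporter under glucocorticoid response element) were plated 4 h at 37 C/5% CO2, given compounds in DMSO, and incubated 18 h at 37 C. LiveBLAzer B/G FRET substrate was added for 2 h at room temperature, then fluorescence intensity read.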
# [10] = target: Glucocorticoid receptor (Homo sapiens) (UniProt P04150); assay: qHTS assay to identify small molecule antagonists of the glucocorticoid receptor (GR) signaling pathway (AID 720692; active means well fitted inhibition curve with a large enough effect in the signal ratio in the repeat runs, not every such curve was filed as active; the % refers to the signal ratio)
# Method in brief: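 GR-bla HeLa cells (beta-lactamase reporter under glucocorticoid response element) were pre-plated 4 h at 37 C, treated with compounds plus 5 nM dexamethasone (final) for 18 h, then read by LiveBLAzer B/G FRET fluorescence after 2 h.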
# [11] = qHTS assay to identify small molecule antagonists of the glucocorticoid receptor (GR) signaling pathway - cell viability counter screen (AID 720693); further: nearly all actives have a fitted effect of over 55% in size
# [12] = qHTS assay for identifying genotoxic compounds that show differential cytotoxicity against isogenic chicken DT40 cell lines with known DNA damage response pathways - wild type cell line (AID 743012); further: nearly all actives have a fitted effect of over 60% in size
# Method in brief: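 Parental DNA repair-proficient DT40 cells, 300 per well, were pre-incubated ~0.5 h at 37 C/5% CO2, pin-dosed with compounds in DMSO, then incubated 40 h. Viability was read as CellTiter-Glo luminescence after 30 min at room temperature.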
# [13] = qHTS assay for identifying genotoxic compounds that show differential cytotoxicity against isogenic chicken DT40 cell lines with known DNA damage response pathways - Rev3 mutant cell line (AID 743014); further: nearly all actives have a fitted effect of over 55% in size
# [14] = qHTS assay for identifying genotoxic compounds that show differential cytotoxicity against isogenic chicken DT40 cell lines with known DNA damage response pathways - Rad54/Ku70 mutant cell line (AID 743015); further: nearly all actives have a fitted effect of over 60% in size; further: potency means the concentration at half of the fitted maximal effect
# [15] = qHTS assay to identify small molecule antagonists of the androgen receptor (AR) signaling pathway - cell viability counter screen (AID 743033; further: nearly all actives have a fitted effect of over 45% in size)
# [16] = target: Androgen receptor (Homo sapiens) (UniProt P10275); assay: qHTS assay to identify small molecule antagonists of the androgen receptor (AR) signaling pathway (AID 743035; active means well fitted inhibition curve with a large enough effect in the signal ratio in the repeat runs, not every such curve was filed as active; the % refers to the signal ratio)
# Method in brief: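 HEK293 cells stably carrying a UAS-driven beta-lactamase reporter (AR-UAS-bla GripTite) were plated for 4 h at 37C, then given compound and the agonist R1881 and incubated 16 h. Reporter activity was read by LiveBLAzer B/G FRET fluorescence after 2 h at room temperature.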
# [17] = target: Androgen receptor (Homo sapiens) (UniProt P10275); assay: qHTS assay to identify small molecule agonists of the androgen receptor (AR) signaling pathway using the MDA cell line (AID 743040; further: nearly all actives have a fitted effect of over 20% in size)
# Method in brief: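 Cells plated, 5 h at 37C/0% CO2; compound or DMSO pinned; 16 h at 37C; ONE-Glo added; luminescence measured after 30 min at room temperature. Reporter line: MDA-kb2 with MMTV-luciferase responsive to AR and GR.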
# [18] = qHTS assay to identify small molecule antagonists of the androgen receptor (AR) signaling pathway using the MDA cell line - cell viability counter screen (AID 743041; further: nearly all actives have a fitted effect of over 45% in size; further: potency means the concentration at half of the fitted maximal effect)
# Method in brief: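 Cells were plated at 3,000 per well and left 5 h. Compounds in DMSO were then pinned in, followed by R1881. After 16 h at 37C, CellTiter-Fluor fluorescence gave viability.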
# [19] = target: Androgen receptor (Homo sapiens) (UniProt P10275); assay: qHTS assay to identify small molecule antagonists of the androgen receptor (AR) signaling pathway using the MDA cell line (AID 743042; further: nearly all actives have a fitted effect of over 55% in size)
# Method in brief: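 Antagonist mode: compounds plus R1881 agonist added to MDA-kb2 AR-luc cells, incubated 16 h at 37C. Luciferase reporter luminescence quantified, with multiplexed CellTiter-Fluor readout for cell viability.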
# [20] = target: Androgen receptor (Homo sapiens) (UniProt P10275); assay: qHTS assay to identify small molecule agonists of the androgen receptor (AR) signaling pathway (AID 743036; active means well fitted activation curve with a large enough effect in the signal ratio in the repeat runs, with a control signal flat, not every such curve was filed as active; the % refers to the signal ratio)
# Method in brief: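 Beta-lactamase under UAS control, stably integrated in HEK293 GripTite cells, reports receptor activation. After 16 h compound treatment, cells received FRET substrate for 2 h at room temperature before fluorescence reading.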
# Chain of Glucocorticoid receptor (Homo sapiens) (P04150 whole entry, looked up): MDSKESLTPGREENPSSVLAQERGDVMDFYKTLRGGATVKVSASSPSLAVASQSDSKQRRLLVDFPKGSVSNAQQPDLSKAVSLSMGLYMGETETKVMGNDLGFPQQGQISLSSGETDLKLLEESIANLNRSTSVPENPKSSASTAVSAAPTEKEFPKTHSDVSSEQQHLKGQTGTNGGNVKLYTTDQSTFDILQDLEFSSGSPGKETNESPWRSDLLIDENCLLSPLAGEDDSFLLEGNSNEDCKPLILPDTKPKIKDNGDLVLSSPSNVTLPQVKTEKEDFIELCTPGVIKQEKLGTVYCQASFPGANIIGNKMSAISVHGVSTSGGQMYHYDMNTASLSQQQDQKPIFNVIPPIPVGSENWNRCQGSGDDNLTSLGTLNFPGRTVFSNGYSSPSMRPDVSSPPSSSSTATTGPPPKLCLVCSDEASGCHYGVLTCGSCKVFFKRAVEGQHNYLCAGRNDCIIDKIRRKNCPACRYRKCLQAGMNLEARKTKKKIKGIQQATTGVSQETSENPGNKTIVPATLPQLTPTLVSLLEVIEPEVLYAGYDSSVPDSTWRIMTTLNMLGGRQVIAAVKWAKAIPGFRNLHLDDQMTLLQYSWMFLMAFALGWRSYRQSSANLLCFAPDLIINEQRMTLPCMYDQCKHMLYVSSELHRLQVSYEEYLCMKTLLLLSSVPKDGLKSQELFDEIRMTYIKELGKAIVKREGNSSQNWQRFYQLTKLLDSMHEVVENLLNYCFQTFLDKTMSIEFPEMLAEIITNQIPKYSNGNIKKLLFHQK
# Chain of Androgen receptor (Homo sapiens) (P10275 whole entry, looked up): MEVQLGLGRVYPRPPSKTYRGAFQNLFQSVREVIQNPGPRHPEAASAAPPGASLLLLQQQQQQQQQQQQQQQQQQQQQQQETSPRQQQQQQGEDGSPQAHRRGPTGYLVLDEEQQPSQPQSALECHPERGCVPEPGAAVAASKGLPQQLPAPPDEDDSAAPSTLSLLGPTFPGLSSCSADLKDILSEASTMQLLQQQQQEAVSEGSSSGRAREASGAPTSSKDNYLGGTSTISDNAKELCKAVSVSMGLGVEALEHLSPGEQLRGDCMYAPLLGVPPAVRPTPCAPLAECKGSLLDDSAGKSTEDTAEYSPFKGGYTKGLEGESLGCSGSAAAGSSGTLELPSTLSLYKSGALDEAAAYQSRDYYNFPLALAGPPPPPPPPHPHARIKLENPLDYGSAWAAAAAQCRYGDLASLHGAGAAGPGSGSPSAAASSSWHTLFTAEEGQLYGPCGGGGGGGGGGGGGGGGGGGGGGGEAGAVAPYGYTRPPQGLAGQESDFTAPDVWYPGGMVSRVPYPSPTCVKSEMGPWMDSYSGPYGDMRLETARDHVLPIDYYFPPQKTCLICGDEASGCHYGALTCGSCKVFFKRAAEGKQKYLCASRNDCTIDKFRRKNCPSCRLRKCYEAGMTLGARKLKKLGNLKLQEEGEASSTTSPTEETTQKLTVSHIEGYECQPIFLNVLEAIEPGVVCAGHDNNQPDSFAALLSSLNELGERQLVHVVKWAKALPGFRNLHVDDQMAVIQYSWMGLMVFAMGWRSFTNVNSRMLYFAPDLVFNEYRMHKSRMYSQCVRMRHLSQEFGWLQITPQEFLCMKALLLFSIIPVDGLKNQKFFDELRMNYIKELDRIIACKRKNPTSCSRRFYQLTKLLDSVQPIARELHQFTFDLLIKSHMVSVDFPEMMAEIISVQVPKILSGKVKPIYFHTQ
SMILES,outcome [1],outcome [2],outcome [3],outcome [4],outcome [5],outcome [6],outcome [7],outcome [8],Potency [9],outcome [10],outcome [11],Potency [12],Potency [13],Potency [14],Potency [15],Potency [16],outcome [17],Potency [18],Potency [19],outcome [20]
CC(C)(C)NC(N)=O,inactive,inactive,inactive,inactive,inactive,inactive,inactive,inactive,inactive,inactive,inactive,inactive,inactive,inactive,inactive,inactive,inactive,inactive,inactive,–
CC(C)NCC(O)COc1cccc2[nH]ccc12 (stereo not drawn),inactive,inactive,inactive,inactive,inactive,inactive,inactive,inactive,inactive,inactive,inactive,inactive,inactive,inactive,inactive,inactive,inactive,inactive,inactive,inactive
Cc1nc2n(c(=O)c1CCN1CCC(c3noc4cc(F)ccc34)CC1)CCC[C@H]2O,inactive,inactive,inactive,inactive,inactive,inactive,inactive,inactive,inactive,inactive,inactive,inactive,inactive,inactive,–,–,–,inactive,–,–
CCCCN,inactive,inactive,inactive,inactive,inactive,inactive,inactive,inactive,inactive,inactive,inactive,inactive,–,inactive,–,–,–,inactive,–,–
Nc1ccc([N+](=O)[O-])c(N)c1,inactive,inactive,inactive,inactive,inactive,inactive,inactive,inactive,inactive,inactive,–,inactive,inactive,inactive,inactive,–,–,59.6 µM (active),–,–
CCCCOCCOC(=O)COc1nc(Cl)c(Cl)cc1Cl,inactive,inactive,inactive,inactive,inactive,inactive,inactive,inactive,inactive,inactive,inactive,inactive,–,inactive,inactive,–,–,inactive,–,–
CNC(=O)[C@H]1O[C@@H](n2cnc3c(NCc4cc(Cl)ccc4OCc4cc(C)no4)ncnc32)[C@H](O)[C@@H]1N,inactive,inactive,inactive,inactive,inactive,inactive,inactive,inactive,inactive,inactive,inactive,–,inactive,inactive,–,inactive,inactive,inactive,inactive,inactive
COc1cc(N)ccc1C,inactive,inactive,inactive,inactive,inactive,inactive,inactive,inactive,inactive,inactive,inactive,inactive,–,inactive,inactive,–,–,inactive,–,–
CC(=O)/C=C/C1C(C)=CCC(C)C1(C)C (stereo not drawn),inactive,inactive,inactive,inactive,inactive,inactive,inactive,inactive,inactive,inactive,inactive,–,–,48.6 µM (active),–,–,–,inactive,–,–
COP(=O)(OC)OC(c1ccc(Cl)cc1)P(=O)(OC)OC (stereo not drawn),inactive,inactive,inactive,inactive,inactive,inactive,inactive,inactive,inactive,inactive,inactive,inactive,–,inactive,–,–,–,inactive,–,–
Cc1cc(C(C)(C)C)c(O)c(C)c1CC1=NCCN1,inactive,inactive,inactive,inactive,inactive,inactive,inactive,inactive,inactive,inactive,inactive,–,inactive,–,–,inactive,inactive,inactive,inactive,inactive
Cc1ccccc1N=O,inactive,inactive,inactive,inactive,inactive,inactive,inactive,inactive,inactive,inactive,inactive,inactive,–,inactive,inactive,–,–,inactive,–,–
COc1ccc2c(c1OC)C(=O)O[C@@H]2[C@H]1c2c(cc3c(c2OC)OCO3)CCN1C,inactive,inactive,inactive,inactive,inactive,inactive,inactive,inactive,inactive,inactive,inactive,inactive,–,–,inactive,–,–,inactive,–,–
CC(C)(C)c1n[nH]c(=S)n(N)c1=O,inactive,inactive,inactive,inactive,inactive,inactive,inactive,inactive,inactive,inactive,inactive,–,–,inactive,inactive,–,–,inactive,–,–
NS(=O)(=O)c1ccc(NC(=O)CCC(=O)O)cc1,inactive,inactive,inactive,inactive,inactive,inactive,inactive,inactive,inactive,inactive,inactive,inactive,–,inactive,inactive,–,–,inactive,–,–
CC(C)N(c1ccccc1)C(C)C,inactive,inactive,inactive,inactive,inactive,inactive,inactive,inactive,inactive,inactive,inactive,inactive,–,inactive,inactive,–,–,inactive,–,–

# Reference: PubChem BioAssay (Tox21)
